Results on 34 compounds are retold here after the supplement of paper PMC8975748.

Structures can show the parent of a compound that is named as a salt.

This assay concerns Saccharomyces cerevisiae BY4741 SeMeCo community. Briefly: z-score of subpopulation abundance vs DMSO median, subpopulation auxotrophic for M; higher = larger share of this subpopulation than in DMSO controls. The settings on record: 10 µM; 24 h; SM minimal medium; subpopulation (auxotrophy): M. Here is the method: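 Fluorescent four-plasmid SeMeCo (self-establishing metabolically cooperating S. cerevisiae BY4741 community; plasmids pH-mRuby2, pL-mWasabi, pU-eCFP, pM-TagRFP657) was grown 24 h in minimal SM medium with each Selleck FDA-approved drug at 10 µM in 384-well plates. Cells were fixed and imaged by high-content confocal microscopy. For each auxotrophic subpopulation (and the prototroph), a z-score gives the deviation from the DMSO vehicle-control population median.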
On to `CC[C@H]1[C@@H]2C[C@H]3[C@@H]4N(C)c5ccccc5[C@]45C[C@@H]([C@@H]2[C@H]5O)N3[C@@H]1O` [Ajmaline], for which the “z-score of subpopulation abundance” value came out at 0.82.
With `CN1C(=O)COc2c(C(=O)NC3CN4CCC3CC4)cc(Cl)cc21` (centres undefined) [Azasetron HCl] the figure was 1.59; with `COc1ccc2c3c([nH]c2c1)C(C)=NCC3` [Harmaline], 5.54.
For the compound `C[N+](C)(C)CCCCCCCCCC[N+](C)(C)C` [Decamethonium Bromide], the “z-score of subpopulation abundance” value was -0.44.
Consider `CC(C)(O)C(Cl)(Cl)Cl` [Chlorobutanol], for which the “z-score of subpopulation abundance” value worked out at 0.1.
In the case of `CC(C)=CCOc1c2occc2cc2ccc(=O)oc12` [Imperatorin] it was 1.13; in that of `O=c1cccc2n1C[C@@H]1CNC[C@H]2C1` [Cytisine], -0.43; in that of `CCN(C)C(=O)Oc1cccc([C@H](C)N(C)C)c1` [Rivastigmine Tartrate], -0.28.
With `COc1cc2c(cc1OC)C1CC(=O)C(CC(C)C)CN1CC2` (centres undefined) [Tetrabenazine (Xenazine)] the figure was 0.98; with `COc1ccc(C(CN(C)C)C2(O)CCCCC2)cc1` (centres undefined) [Venlafaxine], -0.73.
On to `C[C@@H]1O[C@@H](O[C@H]2C[C@@H](O)[C@]3(CO)[C@H]4[C@H](O)C[C@]5(C)[C@@H](C6=CC(=O)OC6)CC[C@]5(O)[C@@H]4CC[C@]3(O)C2)[C@H](O)[C@H](O)[C@H]1O` [Ouabain], for which the “z-score of subpopulation abundance” value was -0.73.
In the case of `CN(C)[C@@H]1C(=O)C(C(N)=O)=C(O)[C@@]2(O)C(=O)C3=C(O)c4c(O)ccc(Cl)c4[C@@](C)(O)[C@H]3C[C@@H]12` [Chlortetracycline HCl] it was 0.04.
As to `COC(=O)C1=CCCN(C)C1` [Arecoline HBr], the “z-score of subpopulation abundance” value turned out to be 0.3.
In the case of `CC[C@H]1CN2CC[C@]3(C(=O)Nc4ccccc43)[C@@H]2C[C@@H]1/C(=C\OC)C(=O)OC` [Rhynchophylline] it was -0.68; in that of `CN(C)[C@@H]1C(=O)C(C(N)=O)=C(O)[C@@]2(O)C(=O)C3=C(O)c4c(O)cccc4[C@@](C)(O)[C@H]3[C@H](O)[C@@H]12` [Oxytetracycline Dihydrate], -1.02.
As for `C=CC[C@]1(O)CC[C@H]2[C@@H]3CCC4=CC(=O)CCC4=C3C=C[C@@]21C` [Altrenogest], the “z-score of subpopulation abundance” value was found to be 0.62.
On to `NC(=O)CN1CCCC1=O` [Piracetam], for which the “z-score of subpopulation abundance” value came to 1.48.
With `Nc1ccncc1` [4-Aminopyridine] the figure was 0.04.
With `CC[N+](C)(CC)CCOC(=O)C(O)(c1ccccc1)c1ccccc1` [Methylbenactyzine Bromide] the figure was 0.22.
In the case of `CN(C)[C@@H]1C(=O)C(C(N)=O)=C(O)[C@@]2(O)C(=O)C3=C(O)c4c(O)cccc4[C@@](C)(O)[C@H]3[C@H](O)[C@@H]12` [Oxytetracycline (Terramycin)] it was -0.79; in that of `CC1(C)SC2C(N)C(=O)N2C1C(=O)O` (centres undefined) [6-Aminopenicillanic acid], 0.22; in that of `C#C[C@]1(O)C=C[C@H]2[C@@H]3CCC4=CC(=O)CC[C@@H]4[C@H]3CC[C@@]21CC` [Gestodene], 0.43.
For `CCC1=C[C@H]2CN3CCc4c([nH]c5ccccc45)[C@](C(=O)OC)(C2)[C@H]13` [Catharanthine], the “z-score of subpopulation abundance” value is -0.42.
Take `Cc1cc(C(C#N)c2ccc(Cl)cc2)c(Cl)cc1NC(=O)c1cc(I)cc(I)c1O` (centres undefined) [Closantel]: the “z-score of subpopulation abundance” value came out at 1.17.
With `CCCN1C[C@H](CSC)C[C@@H]2c3cccc4[nH]cc(c34)C[C@H]21` [Pergolide Mesylate] the figure was -0.05; with `CC[C@@]1(O)C(=O)OCc2c1cc1n(c2=O)Cc2cc3ccccc3nc2-1` [Camptothecin], 1.3.
`C=C[C@H]1CN2CC[C@H]1C[C@H]2[C@H](O)c1ccnc2ccccc12` [Cinchonidine]: the “z-score of subpopulation abundance” value was 0.23.
Regarding `C=CCN1C[C@H](C(=O)N(CCCN(C)C)C(=O)NCC)C[C@@H]2c3cccc4[nH]cc(c34)C[C@H]21` [Cabergoline], the “z-score of subpopulation abundance” value is -0.27.
In the case of `Cc1cc(O)ccc1Cl` [Chlorocresol] it was 1.26; in that of `CN(C)C(=O)Oc1cccc([N+](C)(C)C)c1` [Neostigmine Bromide], 0.29; in that of `CCN1CC2(OC(=O)c3ccccc3NC(C)=O)CCC(OC)C34C1C(CC23)C1(O)CC(OC)C2CC4C1(O)C2OC` (centres undefined) [Lappaconitine], 0.06.
`CC(NC(C)(C)C)C(=O)c1cccc(Cl)c1` (centres undefined) [Amfebutamone (Bupropion) HCl]: the “z-score of subpopulation abundance” value amounted to 0.97.
On to `CC(=O)O[C@H]1C[C@@H]2CC[C@@H]3[C@H](CC[C@@]4(C)[C@H]3C[C@H]([N+]3(C)CCCCC3)[C@@H]4OC(C)=O)[C@@]2(C)C[C@@H]1[N+]1(C)CCCCC1` [Pancuronium dibromide], for which the “z-score of subpopulation abundance” value was -1.46.
With `CNC1CC(N)C(O)C(OC2OC(CO)C(O)C3OC4(OC(C(N)CO)C(O)C(O)C4O)OC23)C1O` (centres undefined) [Hygromycin B] the figure was -0.9.
